# Hits are enriched below; roughly 11% of the tested compounds scored in any of these assays.
# G9a inh – blocks human histone lysine methyltransferase G9a; Q96KQ7; G9a H3K9 monomethylation, AlphaScreen, 2 h; AID 504332; Potency, µM (series often up to 102 µM), without a hit: top-dose activity, negative = inhibition, actives largely listed as inhibitors; 8.8% of 350,000 active; note: % is set by controls: 0 for no effect and ±100 for the full control effect; nearly all actives have a fitted effect of over 75% in size
#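 G9a (20 nM) was preincubated 15 min with compound, then reacted 2 h at room temperature with 500 nM biotin-H3K9 peptide and 20 µM SAM. Monomethyl-H3K9 detected by AlphaScreen using anti-H3K9me1 antibody.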
# BAZ2B block – blocks human BAZ2B | Q9UIF8 | Potency, µM (highest dose often 114 µM), inactives show at the top dose activity change, negative = inhibition, actives largely listed as inhibitors | 4.4% of 360,000 active | AlphaScreen BAZ2B-H3K14Ac peptide displacement; note: % is set by controls: 0 for no effect and ±100 for the full control effect; nearly all actives have a fitted effect of over 60% in size
#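 Compounds, titrated to a top concentration of 110 uM, were incubated 30 min at room temperature with preformed BAZ2B/acetyl-K14 H3 peptide complex (50 nM each). Proximity signal was measured by AlphaScreen after 20 min with beads.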
# HP1b chromo inh – HP1-beta chromodomain-methylated histone interaction inhibition | AlphaScreen HP1-beta / biotin-H3K9me3 peptide binding | Potency, µM (top dose mostly 114 µM), inactives show top-dose activity change, negative = inhibition, hits mostly inhibitors | P83916 | 0.56% of 390,000 active | AID 540317; note: nearly all actives have a fitted effect of over 70% in size
#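 HP1-beta protein (50 nM final) preincubated 30 min at room temperature with biotinylated H3(1-18)K9me3 peptide (50 nM) in PBS pH 7.4, 0.01% Tween-20, then compound added for 30 min. AlphaScreen streptavidin donor/nickel chelate acceptor beads (10 ug/mL final), 30 min dark, luminescence read.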
# L3MBTL1 block – L3MBTL1 (human) inhibition; Q9Y468; AlphaScreen L3MBTL1–H3K9me1 peptide binding; Potency, µM (series often up to 57.1 µM), without a hit: at the top dose activity, negative = inhibition, usual class: inhibitors; 0.66% of 230,000 active; AID 485360; note: % is set by controls: 0 for no effect and ±100 for the full control effect; nearly all actives have a fitted effect of over 60% in size
#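 AlphaScreen assay: L3MBTL1 (50 nM final) was preincubated 30 min at room temperature with biotinylated H3(1-15)K9me1 peptide (75 nM final), then 30 min with library compounds; streptavidin donor and nickel chelate acceptor beads (10 ug/mL final) added, 30 min dark.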
# JMJD2A Tudor inh – JMJD2A Tudor domain (human) inhibition; O75164; AlphaScreen JMJD2A-Tudor / H3K4me3 peptide binding; Potency, µM (highest dose often 114 µM), for the others: at the top dose activity change, negative = inhibition, actives largely listed as inhibitors; 4.4% of 390,000 active; note: % is set by controls: 0 for no effect and ±100 for the full control effect; nearly all actives have a fitted effect of over 50% in size
# * hit, by the source's call; ? = inconclusive; · = not tested or not shown; [ ] = dose if it differs, or a comment. Calls come from the whole dose curve; as a rule, active = well fitted inhibition curve with a large enough effect; inconclusive = small, poorly fitted or top-dose-only effect; inactive = no such curve, though single readings can be large or run the other way. Potency is the fitted concentration of half-maximal effect.
SMILES,G9a inh,BAZ2B block,HP1b chromo inh,L3MBTL1 block,JMJD2A Tudor inh
COc1ccc(NCc2ccc3c(c2)OCO3)cc1Cl,?,39.8µM*,?,-28.5%,44.7µM*
Cc1ccccc1NC(=O)CSc1cn(CC(=O)N2CCCCCC2)c2ccccc12,-12.5%[59 µM],-22.8%,31.4%,·,0.7%
CCOc1ccc(NC(=O)Cn2c3ncccc3c(=O)n2-c2ccc(CC)cc2)cc1,0.1%[59 µM],4.8%,38.7%,·,14.3%
CCc1ccc(C(=O)NNc2ccccc2F)cc1,·,-18.1%,40.1%,6.0%,-10.8%
Cc1nc(NC(=O)CCc2ccccc2)sc1C,10µM*,?,?,-4.4%,-28.3%
CC1CN(CCOc2ccc(F)cc2)CC(C)O1 (configuration not stated),7.08µM*,50.1µM*,?,1.4%,20µM*
Oc1ccc(-c2nc3ccc4ccccc4c3c3c2CCC3)cc1O,?,50.1µM*,?,-7.3%,?
Cc1ccc(C)c(CSc2nc3c([nH]c4ccccc43)c(=O)n2C)c1,0.3%[59 µM],-0.5%,23.4%[57 µM],·,-2.9%
CN(Cc1ccccc1)S(=O)(=O)CCNC(=O)c1ccc2c(c1)OCO2,-3.4%,0.2%,22.7%,3.5%,-5.4%
CC(=O)N[C@@H](Cc1c[nH]c2ccccc12)C(=O)OCC(=O)Nc1ccc2c(c1)OCO2,·,·,26.2%,·,-29.7%
NNc1nc(Nc2ccccc2)nc(N2CCCCC2)n1,-6.8%,79.4µM*,18.5%,·,?
CCCC(O)(CCN1CCCCC1)c1ccc(OCC)cc1 (configuration not stated),-14.7%,5.8%,·,1.9%,-23.4%
COc1ccc2[nH]c3c(c2c1)CCN1C(=O)C(CC(=O)NCc2ccc(OC)c(OC)c2)C[C@H](C(=O)N2CCOCC2)[C@@]31CCC1CCCC1 (some centres not stated),·,·,5.2%,-5.1%,50.1µM*
COc1ccc(-c2nc3cnc(OC)nc3n(Cc3cccc(OC)c3)c2=O)cc1,9.6%[12.7 µM],·,·,·,·
Cc1ccc(NC(=O)CN(C)S(=O)(=O)c2ccc3c(c2)CCC(=O)N3)c(C)c1,5.4%[59 µM],-12.8%,25.3%,·,-11.8%
COc1cc2ccccc2cc1C(=O)N(CCN(C)C)c1nc2c(F)cc(F)cc2s1,31.6µM*,?,-17.6%,·,?
O=C(O)c1ccccc1SC1CC(=O)N(c2cccc3ccccc23)C1=O (configuration not stated),·,?,?,·,22.4µM*
Cc1sc2c(c1C)c(=O)n(CCc1ccccc1)c(=O)n2Cc1ccc(C(C)(C)C)cc1,8.3%[59 µM],1.1%,25.0%,·,9.2%
c1ccc2c(C[C@@H]3CNCCN3CC3CCCCC3)cccc2c1,15.6%[2.33 µM],39.8µM*,-2.0%,-6.8%,?
O=C1OC2(c3ccccc31)c1ccccc1-c1ccccc12,·,·,29.2%,·,-4.8%
CNS(=O)(=O)c1cccc(C(=O)OC2CCCCC2=O)c1 (configuration not stated),12.6µM*,-0.8%,13.7%,-6.7%,-1.7%
CCN(CCCNC(=O)C1CCC(=O)N1Cc1ccc(F)cc1)c1cccc(C)c1 (configuration not stated),?,?,3.2%,-2.8%,-26.1%
CCCCc1c(O)n(-c2ccccc2)[nH]c1=O,11.2µM*,·,·,·,·
C/C(=N\NC(=O)Cc1csc(N2CCOCC2)n1)c1ccccc1,13.0%,1.6%,18.3%,·,5.3%
CCNC(=O)C1CCCc2c1[nH]c1ccc(Cl)cc21 (configuration not stated),-7.9%[59 µM],79.4µM*,0.5%,·,-15.0%[57.1 µM]
SMILES,G9a inh,BAZ2B block,HP1b chromo inh,L3MBTL1 block,JMJD2A Tudor inh
O=C(CN1CCN(S(=O)(=O)c2ccc(F)c(Cl)c2)CC1)N1CCc2ccccc2C1,·,·,26.9%,·,-9.8%
CCn1c(CCNC(=O)c2cccs2)nnc1SCC(=O)Nc1nc(-c2ccccc2)cs1,-9.7%[59 µM],-6.6%,6.0%,-3.6%,-26.9%
NS(=O)(=O)c1ccc(NC(=O)CN2CCCc3ccccc32)cc1,28.2µM*,-26.3%,8.5%,·,-19.6%
COc1ccc(C2C3=C(N=C4SCC(=O)N42)c2ccccc2CC3)cc1OC (configuration not stated),39.8µM*,-8.1%,-6.3%,-5.9%,?
CC/C(=N/Nc1ccccc1Cl)c1cnnc(-c2ccccc2)n1,?,0.4%,-6.5%,-13.4%,?
COc1ccc(CNC(=O)COC(=O)[C@H](Cc2c[nH]c3ccccc23)NC(=O)c2cccs2)cc1,8.9%[59 µM],?,-10.4%,-15.5%,?
Cc1ccc(NC(=O)N2CCC(NC(=O)c3cccc(C)c3)CC2)cc1,7.94µM*,50.1µM*,?,·,39.8µM*
O=C(Nc1cccc(C(F)(F)F)c1)c1cccnc1N1CCN(CCO)CC1,-9.9%,-3.6%,26.2%,-3.1%,-15.3%
CCCC(=O)N(Cc1cc(=O)[nH]c2ccccc12)c1ccc(C)cc1C,?,2.9%,4.9%,·,-16.7%
Nc1nc(SCn2nnc3ccccc3c2=O)n[nH]1,50.1µM*,-10.7%,18.8%,6.2%,-10.1%
O=C(CN(C1CCCCC1)C1CCCCC1)N1CCc2ccccc2C1,10µM*,44.7µM*,-53.2%,·,6.31µM*
COc1ccc(N2C(=O)c3ccccc3C2=O)cc1,-7.4%[12.7 µM],-0.1%,17.4%,-0.5%,-14.3%
COc1ccccc1C(=O)COC(=O)CCCN=C1NS(=O)(=O)c2ccccc21,-23.9%,9.1%,9.6%,6.3%,-15.5%
Cc1ccc(NC(=O)C2=CC(c3cccs3)=NS(=O)(=O)N2C)cc1,9.1%,-35.0%,-7.6%,-8.3%,-24.6%
Cc1ccc(C(=O)Nc2ncc3c(n2)CC(c2ccco2)CC3=O)cc1 (configuration not stated),?,-5.0%,20.6%,-7.3%,-8.6%
Cc1c(NC=C(C#N)C#N)c(=O)n(-c2ccccc2)n1C,12.2%[0.501 µM],1.6%,45.1%,11.0%,3.7%
COc1ccc(NS(=O)(=O)c2ccc3nc(-c4ccccc4)[nH]c3c2)cc1,9.4%[59 µM],2.3%,43.8%,·,-0.3%
COc1ccccc1Nc1cc(C)nc(Nc2ccccc2OC)n1,2.24µM*,?,7.8%,-10.2%,-23.4%
O=C(CCn1c2c(c3ccccc31)CCCC2)NNC(=O)c1ccccc1[N+](=O)[O-],-7.4%,3.8%,7.5%,-6.4%,-20.4%
CCOc1cc(OCC)cc(C(=O)NCc2ccco2)c1,18.1%,?,-17.0%,-4.0%,89.1µM*
CCN1CCn2c3c(c4cccc(C)c42)CCCC31 (configuration not stated),70.8µM*,?,-6.6%,-6.0%,?
CCC(=O)N(Cc1cc(=O)[nH]c2ccccc12)c1cccc(C)c1,10µM*,-5.4%,2.3%,-2.7%,79.4µM*
CC1(C)Cc2c(sc(NC(=S)NC(=O)c3ccccc3)c2C(=O)O)CO1,39.8µM*,?,-25.2%,-5.5%,-31.2%
CCOC(=O)C1CCN(c2nc3c(S(=O)(=O)c4ccccc4)nnn3c3ccc(Cl)cc23)CC1,40.7%[59 µM],-1.9%,56.0%,·,7.3%
Cc1ccnc(SCC(=O)O)n1,15.2%,3.4%,35.3%,11.7%,-4.3%
